Source: PubChem BioAssay AID1159580 (chemical genetic matrix, 2015)
Values joined by “and” are separate entries in the source; they are usually repeats but may differ in a detail not shown here. Equal values may be shown once. Out of some 5,500 compounds screened, about 2,000 (36%) were called active. Roughly 18% stayed inconclusive and do not appear here. No stated cut-off is given here; in the data, active means normalized growth mostly below about 0.91 (no sharp cut-off); inconclusive means no clear call, values can overlap the other calls; inactive means mostly above about 0.92. The list shows a part of the results.

Experiment: chemical genetic growth profiling, strain panel (AID 1159580);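 further: tested at 20 µM; growth read once vehicle control cultures reached saturation at 30 °C; 1 = growth at the plate median or of vehicle wells; lower values mean less growth of the strain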
Details: S. cerevisiae deletion strains, growth OD

Measured: normalized growth

COC(=O)CCC(C)[C@H]1CCC2C3C(C[C@H](O)[C@@]21C)[C@@]1(C)CC[C@@H](O)C[C@H]1C[C@H]3O (some centres undefined)
inactive: locus YAL013W, strain DEP1, active compounds read low 1.03 | locus YAL021C, strain ccr4, active compounds read low 1.01 | locus YAL026C, strain drs2, active compounds read low 0.997 | locus YAL030W, strain snc1, active compounds read low 1.01 | locus YBL061C, strain skt5, active compounds read low 1.01 | locus YBR009C, strain hhf1, active compounds read low 1 | locus YBR021W, strain FUR4, active compounds read low 0.952 | locus YBR023C, strain chs3, active compounds read low 1 | locus YBR171W, strain sec66, active compounds read low 1.01 | locus YBR229C, strain ROT2, active compounds read low 1.03 | locus YBR279W, strain paf1, active compounds read low 1.01 | locus YCL011C, strain gbp2, active compounds read low 1.02 | locus YCL016C, strain dcc1, active compounds read low 1.02 | locus YCL029C, strain bik1, active compounds read low 1.04 | locus YCL061C, strain MRC1, active compounds read low 1.02 | locus YCL069W, strain vba3, active compounds read low 1 | locus YCR088W, strain abp1, active compounds read low 1.02 | locus YDL005C, strain med2, active compounds read low 0.999 | locus YDL035C, strain GPR1, active compounds read low 1.01 | locus YDL040C, strain nat1, active compounds read low 1.01 | locus YDL074C, strain BRE1, active compounds read low 0.983 | locus YDL101C, strain DUN1, active compounds read low 1.01 | locus YDL185W, strain tfp1, active compounds read low 1.02 | locus YDL192W, strain arf1, active compounds read low 1.02 | locus YDR001C, strain nth1, active compounds read low 1.01 | locus YDR069C, strain doa4, active compounds read low 1 | locus YDR101C, strain arx1, active compounds read low 1.01 | locus YDR137W, strain rgp1, active compounds read low 1.07 | locus YDR150W, strain NUM1, active compounds read low 1.02 | locus YDR159W, strain sac3, active compounds read low 0.994 | locus YDR162C, strain NBP2, active compounds read low 1.02 | locus YDR195W, strain ref2 1 | locus YDR297W, strain sur2, active compounds read low 1.01 | locus YDR318W, strain mcm21, active compounds read low 1.01 | locus YDR334W, strain swr1, active compounds read low 1.01 | locus YDR335W, strain msn5, active compounds read low 1.01 | locus YDR388W, active compounds read low 1.02 | locus YDR392W, strain spt3, active compounds read low 0.965 | locus YDR502C, strain sam2, active compounds read low 1.02 | locus YEL003W, strain gim4, active compounds read low 1.01 | locus YEL037C, strain rad23, active compounds read low 1.01 | locus YEL061C, strain CIN8 (second series), active compounds read low 1.01 | locus YEL061C, strain CIN8, active compounds read low 1 | locus YER015W, strain faa2, active compounds read low 1.02 | locus YER016W, strain bim1, active compounds read low 1.01 | locus YER110C, active compounds read low 1.02 | locus YER111C, strain swi4, active compounds read low 1.01 | locus YER155C, strain BEM2 (second series), active compounds read low 1.02 | locus YER155C, strain BEM2, active compounds read low 1.02 | locus YER167W, strain BCK2, active compounds read low 1 | locus YFR010W, strain ubp6, active compounds read low 0.996 | locus YGL078C, strain dbp3, active compounds read low 1.02 | locus YGL086W, strain mad1, active compounds read low 1.01 | locus YGL167C, strain pmr1, active compounds read low 1.01 | locus YGL173C, strain kem1, active compounds read low 1.01 | locus YGL227W, strain vid30, active compounds read low 1.02 | locus YGL240W, strain doc1, active compounds read low 1.04 | locus YGL248W, strain PDE1, active compounds read low 1.01 | locus YGL253W, strain hxk2, active compounds read low 0.96 | locus YGR078C, strain PAC10, active compounds read low 1 | locus YGR135W, strain pre9, active compounds read low 1 | locus YGR252W, strain gcn5, active compounds read low 0.909 | locus YHR013C, strain ard1, active compounds read low 1.02 | locus YHR027C, strain rpn1, active compounds read low 1 | locus YHR030C, strain SLT2, active compounds read low 1.02 and 1.01 | locus YHR079C, strain IRE1 (second series), active compounds read low 1.03 | locus YHR079C, strain IRE1, active compounds read low 0.984 | locus YHR094C, strain hxt1, active compounds read low 1.06 | locus YHR129C, strain ARP1, active compounds read low 1.01 | locus YHR142W, strain chs7, active compounds read low 0.976 | locus YHR200W, strain rpn10, active compounds read low 1 | locus YIL066C, strain RNR3, active compounds read low 1.01 | locus YIL073C, strain SPO22, active compounds read low 1.07 | locus YIL125W, strain kgd1, active compounds read low 1.03 | locus YIR030C, strain dcg1, active compounds read low 1.03 | locus YJL092W, strain hpr5, active compounds read low 1.01 | locus YJL095W, strain BCK1 (second series), active compounds read low 1.02 | locus YJL095W, strain BCK1, active compounds read low 0.976 and 0.998 | locus YJL115W, strain asf1, active compounds read low 1.01 | locus YJL129C, strain trk1, active compounds read low 1.03 | locus YJL134W, strain LCB3, active compounds read low 1.03 | locus YJL154C, strain vps35, active compounds read low 1.02 | locus YJL164C, strain tpk1, active compounds read low 1.01 | locus YJL166W, strain qcr8, active compounds read low 1.02 | locus YJL168C, strain set2, active compounds read low 1.03 | locus YJL187C, strain SWE1 (second series), active compounds read low 1.02 | locus YJL187C, strain SWE1, active compounds read low 1.01 | locus YJR043C, strain POL32, active compounds read low 0.999 | locus YJR066W, strain TOR1, active compounds read low 0.949
